The text below walks through data of PubChem BioAssay AID488969 (Vanderbilt High Throughput Screening Facility, 2010).

Whole data set: some 110,000 compounds, median “z-score” near -0.1, cut for the highest 2% near 2. The full list was thinned out, with the highest values kept by preference. Active and inactive are the calls of the source.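 How the source made its calls: active means z-score in the third read window above 3 or below -3; inactive means the rest.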

For the test, the target named is Metabotropic glutamate receptor 8 (Rattus norvegicus) (UniProt P70579). Put plainly: rat mGluR8 modulators via GIRK flux, primary screen, cell-based, thallium flux, HTS (AID 488969). Conditions: HEK293 rat mGluR8, GIRK (G protein-gated inwardly rectifying potassium channel) thallium flux, FluoZin2; at 10 µM; stronger effect = higher value; submaximal glutamate (EC20) added with thallium.
Sequence of Metabotropic glutamate receptor 8 (Rattus norvegicus) (P70579 whole entry, looked up): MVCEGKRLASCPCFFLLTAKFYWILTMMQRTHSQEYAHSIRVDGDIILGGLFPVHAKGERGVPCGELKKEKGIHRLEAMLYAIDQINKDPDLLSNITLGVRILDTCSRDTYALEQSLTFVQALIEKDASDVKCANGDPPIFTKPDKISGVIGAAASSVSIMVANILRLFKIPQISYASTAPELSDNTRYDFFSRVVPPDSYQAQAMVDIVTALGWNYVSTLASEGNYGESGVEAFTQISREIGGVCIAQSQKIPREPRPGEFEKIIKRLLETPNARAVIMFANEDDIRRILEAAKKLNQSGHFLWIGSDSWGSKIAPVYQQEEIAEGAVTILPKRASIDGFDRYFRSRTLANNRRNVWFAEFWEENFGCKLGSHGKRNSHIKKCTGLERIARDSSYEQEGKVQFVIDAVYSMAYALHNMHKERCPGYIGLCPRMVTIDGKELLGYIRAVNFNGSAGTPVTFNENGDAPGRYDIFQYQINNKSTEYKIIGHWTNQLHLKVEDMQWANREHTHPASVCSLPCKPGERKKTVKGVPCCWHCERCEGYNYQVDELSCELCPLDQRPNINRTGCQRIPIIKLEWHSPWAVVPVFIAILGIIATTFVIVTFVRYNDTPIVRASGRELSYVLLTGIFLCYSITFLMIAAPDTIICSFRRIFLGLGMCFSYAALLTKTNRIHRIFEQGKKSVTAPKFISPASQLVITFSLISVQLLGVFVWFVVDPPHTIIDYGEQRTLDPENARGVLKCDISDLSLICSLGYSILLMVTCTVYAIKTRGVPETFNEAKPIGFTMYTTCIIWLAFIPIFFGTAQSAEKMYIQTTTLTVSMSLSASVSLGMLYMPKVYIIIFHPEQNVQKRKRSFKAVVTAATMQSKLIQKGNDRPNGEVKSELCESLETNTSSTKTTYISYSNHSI
The compound `Cc1ccc(OCC(=O)N/N=C/c2cn(Cc3ccccc3)c3ccccc23)cc1` yielded a z-score of -0.188. With `S=C1NC(c2ccccc2)=NCN1c1ccc(Cl)cc1`, the z-score is 3.19 (active). For `CN(CC(O)COc1ccc(OCC(O)CN(C)C2CCCCC2)cc1)C1CCCCC1` (stereo unspecified), the z-score was 1.64. With `CS(=O)(=O)N1N=C(c2ccc3nccnc3c2)CC1c1ccccc1` (stereo unspecified), the z-score came to -0.111. As for `S=C(NCc1ccco1)Nc1ccc(Cl)c(Cl)c1`, the z-score was 8.32 (active). The compound `CC(C)=C1SC(N2CCCCC2)=NC1=O` displayed a z-score of 1.93.

The compound `Cc1cccc(C(=O)N2c3ccccc3C(=O)OC2c2ccc3c(c2)OCO3)c1` (stereo unspecified) returned a z-score of -0.842.

In turn, `O=C(NCCCn1ccnc1)Nc1ccc(Cl)cc1Cl` yielded a z-score of -0.326.

For `CC(=O)c1cccc(NC(=O)CN(c2cccc(F)c2)S(C)(=O)=O)c1`, the z-score is -0.268. To `Cc1ccc(N=C2NC(=O)CS2)cc1` belongs 2.26; to `O=C(Cn1nc(Cc2cccnc2)c2ccccc2c1=O)N1CCN(C(=O)c2ccco2)CC1`, -0.426; to `CCOc1ccc(NC(=O)c2ccco2)cc1`, -0.0362.

Compound `CCOCCn1c(CN(Cc2ccccc2)Cc2ccccc2)nc2c1c(=O)n(C)c(=O)n2C` returned a z-score of 0.389. Regarding `CCCOc1c(Br)cc(/C=N/O)cc1OC`, the z-score was -0.858. For the compound `O/N=C/c1cc(Br)ccc1OCc1ccc(F)cc1`, the z-score was -0.142. To `CCOCC(=O)Nc1nc2c(s1)C(=O)CC(C)(C)C2` belongs -0.264; to `CC(=O)C1=C(C)NC(SCC(=O)c2ccccc2)=C(C#N)C1c1ccco1` (stereo unspecified), -1.16; to `CC(C)(C)NS(=O)(=O)c1ccc2c(c1)oc(=O)c1cc(S(=O)(=O)NC(C)(C)C)ccc12`, -0.0322. The same measure for `CCCNC(=O)C/C(C)=N/NC(=O)COc1ccc(C)cc1Br`: -0.101; for `O=S(=O)(NCc1csc(-c2cccnc2)n1)c1ccc2c(c1)OCCO2`: 2.01. To `CCCNC(=O)CCC(=O)Nc1ncc(-c2ccc(C)cc2)n1C` belongs -0.382; to `CCOC(=O)/C=C/C(=O)Nc1ccccc1-c1ccccc1NC(=O)/C=C/C(=O)OCC`, -0.138.

In the case of `S=C(NC1CCCCC1)N(CCc1nc2ccccc2[nH]1)C1CCCC1`, the z-score is -1.02.

On to `COc1ccc(NC(=O)c2cccs2)cc1`, for which the z-score was 0.303. Take `CC(C)Oc1cc(NC(=O)CSCC(=O)Nc2cccc(C(F)(F)F)c2)c(Cl)cc1Cl`: the z-score came out at -0.183.

For `O=C(C1CCCN1S(=O)(=O)c1cccc2cccnc12)N1CCc2ccccc21` (stereo unspecified), the z-score turned out to be 2.97. Compound `CCS(=O)(=O)n1nc(-c2ccccc2)nc1NCc1ccco1` gave a z-score of 2.2. To `Cc1c(C(=O)NCC2COc3ccccc3O2)oc2ccc(S(=O)(=O)N(C)C3CCCCC3)cc12` (stereo unspecified) belongs -0.0918.

`Cc1cccc(-c2n[nH]c(=S)n2Cc2ccccc2)c1` came in with a z-score of 1.74.

`O=S(=O)(Cc1cc(Cl)nc(-c2ccccc2)n1)c1ccccc1` showed a z-score of -0.303. In the case of `Cc1ccc(N=Nc2c(C)[nH]n(C(N)=S)c2=O)cc1C`, the z-score is -0.217. The same measure for `CN=C1c2c(-c3ccccc3)c3cc(OC)ccc3n2CCN1C`: 4.2 (active); for `Cc1ccc(NC(=O)COC(=O)/C=C/c2ccco2)cc1S(=O)(=O)N(C)C`: 1.23. The same measure for `CC1=CC(C)(C)n2c(O)c(N=NC(N)=S)c3c(C)ccc1c32`: 1.1.

In the case of `CC1(C)CC2CC(C)(CN2C(=S)NC(=O)c2ccccc2Cl)C1` (stereo unspecified), the z-score was 8.8 (active). For `O=C(Nc1nc(-c2ccccn2)cs1)c1ccc(Br)s1`, the z-score is 12.3 (active).

`CS(=O)(=O)Nc1ccccc1Oc1ccccc1` came in with a z-score of 0.607. The same measure for `O=C(CCSc1ccc(Cl)cc1)NC1CCCCC1`: -0.109. The same measure for `COc1ccccc1CC(=O)N1CCN(c2cccc(C(F)(F)F)c2)CC1`: 0.359; for `COc1ccc(N2CCN(C(=O)CSc3nnc4c(C)cc5cc(C)ccc5n34)CC2)cc1`: 1.03. The same measure for `CCOc1ccc(CNc2ncnc(N)n2)cc1`: -0.398.

Regarding `O=C(OCc1nc2ccccc2s1)C1CCN(S(=O)(=O)c2cccs2)CC1`, the z-score is 0.023.

The compound `Cc1cccc(-c2n[nH]c(=S)n2/N=C/c2ccc(C)s2)c1` returned a z-score of 0.7.

On to `CCCn1c(O)c(N=NC(=O)c2ccco2)c2ccccc21`, for which the z-score is 3.17 (active).

With `CCCCn1c(SC(C)C(N)=O)nc2cc(C(=O)OC)ccc2c1=O` (stereo unspecified), the z-score was 3 (active).

`O=C(NNc1cccc(Cl)n1)c1cccnc1Cl` yielded a z-score of -0.00142. The same measure for `CCOC(=O)c1c(NC(NC(C)=O)C(Cl)(Cl)Cl)sc2c1CCCC2` (stereo unspecified): -2.34; for `COc1ccccc1NC(=O)COc1ccccc1`: 0.137; for `Cc1cc(C)cc(-n2c(SC(C)C(=O)NCc3ccc4c(c3)OCO4)nc3ccccc3c2=O)c1` (stereo unspecified): -0.19. The compound `Cc1cccc(C(=O)NN2C(=O)C3C(c4ccccc4)C=CC(c4ccccc4)C3C2=O)c1` (stereo unspecified) displayed a z-score of 0.291. To `S=c1[nH]nc(-c2ccco2)n1/N=C/c1ccc(Br)s1` belongs 4.39 (active); to `CC(C)CC(=O)Nc1ccc(C(=O)NNC(=O)C(c2ccccc2)c2ccccc2)cc1`, -0.258. On to `CCOc1ccc2c(c1)-c1c(ssc1=S)C(C)(C)N2C`, for which the z-score was found to be -0.11. To `S=C(Nc1ccc(Cl)cc1)N1CCCCC1` belongs -0.262; to `C=CCn1c(CCNC(=O)c2cccs2)nnc1SCC(=O)c1ccc(Cl)cc1`, -0.334; to `O=C(O)C1CCCN1C(=O)c1cccs1` (stereo unspecified), 0.319. Compound `O=C(CCN1C(=O)c2ccccc2C1=O)Nc1ccc(-c2nc3ccccc3o2)cc1` came in with a z-score of -0.0516. To `CCOC(=O)c1cnc(-c2ccccc2)nc1Oc1ccc(Cl)cc1` belongs -0.241; to `Cc1cc(=O)oc2cc(OCC(=O)Nc3nnc(CC(C)C)s3)ccc12`, -0.0633; to `S=c1[nH]nc(-c2ccco2)n1/N=C/c1ccc(Cl)c(Cl)c1`, 1.59.

In turn, `CCN(CC)C(=O)C1CCCN(C(=O)Nc2ccc(NC(=O)N3CCCC(C(=O)N(CC)CC)C3)cc2)C1` (stereo unspecified) gave a z-score of -0.196. With `O=c1ccc(/C=C/c2ccccc2)nn1Cc1ccc(Cl)cc1Cl`, the z-score is 0.353. The same measure for `CCc1cc(=O)oc2cc3oc(C)c(C)c3cc12`: -0.296; for `COc1ccccc1OC1=NS(=O)(=O)c2ccccc21`: -0.276. The same measure for `CCCCOC(=O)Nc1ccc(S(=O)(=O)Nc2ccc([N+](=O)[O-])cc2)cc1`: 0.51. To `O=C(Nc1ccc(Cl)cc1)C1=Cc2cc(Cl)ccc2OC1` belongs -0.109.

In turn, `CC1=NN(c2ccccc2)C(=O)C1N=Nc1ccccc1` (stereo unspecified) yielded a z-score of 0.244. Take `O=C(CSc1nc2cc(Cl)ccc2s1)NC1CCCc2ccccc21` (stereo unspecified): the z-score is -0.115. As for `CC(C)(C)C1CCC2(CC1)C(Nc1cccc(C(F)(F)F)c1)=NC(=S)N2CC#N` (stereo unspecified), the z-score was 2.58.

Take `O=C(Nc1cc(C(F)(F)F)ccc1N1CCCCC1)c1cccc([N+](=O)[O-])c1`: the z-score was -0.0811. For the compound `COc1cccc(CNC(=O)Cn2cc3c(n2)CCCCC3)c1`, the z-score stood at -0.00462.

`C=CCOC(=O)C1=C(C)NC(SCC)=C(C#N)C1c1ccc(Cl)cc1` (stereo unspecified) registered a z-score of 0.285. `Clc1ccccc1-c1ccc(/C=N/n2cnnc2)o1`: the z-score was 0.334. Take `CN1C2C=C3C(C#N)=C(N)C(C#N)(C#N)C(c4ccc(Br)cc4)C3C1CC2` (stereo unspecified): the z-score was 0.361. The same measure for `CCc1ccc(-c2ccc(C(=O)C(F)(F)F)[nH]2)cc1`: -0.0177; for `CC(C)(C)NCC(O)COc1c(F)cc(Br)cc1F` (stereo unspecified): 0.622.

`CCn1c(SCC(=O)Nc2ccc(N3CCOCC3)c(Cl)c2)nnc1-c1ccc(N)cc1` yielded a z-score of 2.78. The same measure for `COc1cc(CNC2CCCC2)cc(Cl)c1OCc1ccc(F)cc1`: -0.271; for `CSCSC1=C(C#N)C(c2ccc(Cl)cc2)C(C(C)=O)=C(C)N1` (stereo unspecified): 3.87 (active); for `O=C(NCc1ccccn1)c1ccc(CNS(=O)(=O)c2ccc(F)cc2)cc1`: -0.111. Compound `CCC(C)(C(=O)NC1CCCCC1)N(C(=O)c1ccccn1)c1ccc(C)cc1` (stereo unspecified) yielded a z-score of -0.103.

As for `O=C(NC(=S)Nc1ccccc1N1CCCC1)c1ccc(-c2cccc([N+](=O)[O-])c2)o1`, the z-score is 5.71 (active). As for `O=c1c2ccccc2[nH]c(=S)n1CCCN1CCN(C2CCCCC2)CC1`, the z-score is 10.2 (active). Consider `CCCCCC(=O)NC(=S)NNC(=O)c1ccc([N+](=O)[O-])cc1`, for which the z-score came to 2.66. The same measure for `Cc1nc2ccccc2cc1C(=O)O`: 0.0939; for `Cc1cc(NC(=O)CSc2nc(C3CC3)nc3sc4c(c23)CCC(C)C4)no1` (stereo unspecified): 0.482; for `Cc1ccc(-n2c(C3CC3c3ccc(Cl)cc3)n[nH]c2=S)cc1` (stereo unspecified): 0.832. To `c1csc(Cn2c(-c3cccs3)nc3ccccc32)c1` belongs -1.65. The same measure for `O=C(NCc1ccncc1)C(=O)Nc1nc(C23CC4CC(CC(C4)C2)C3)cs1`: 0.792.

For `Cc1nn(Cc2c(F)c(F)c(F)c(F)c2F)c(C)c1NC(=O)c1ccc(COc2ccccc2Cl)o1`, the z-score was -0.506. Regarding `O=C(O)Cn1c(SCc2cccc3ccccc23)nc2ccccc21`, the z-score was 1.11. To `Cc1cccc(-n2c(-c3csc4ccccc34)n[nH]c2=S)c1` belongs 2.62. The same measure for `O=C(CCl)N1c2ccccc2OCC1c1ccccc1` (stereo unspecified): -0.994. To `CC(=O)Nc1ccc(OCC(O)CN2C(C)CCCC2C)cc1` (stereo unspecified) belongs -0.417; to `Cc1ccc(C)c(-n2[nH]c3c4c(ccc3c2=O)C(=O)c2ccccc2C4=O)c1`, 0.0628. `COc1ccc(-n2c(=O)[nH]cc(C(=O)Nc3ccccc3)c2=O)cc1` came in with a z-score of 0.241. To `Cc1cnc(NC(=O)COc2cccc3c2OC(C)(C)C3)s1` belongs 0.713; to `CCN1CCCC1CNC(=O)C(=O)Nc1cccc(OC)c1` (stereo unspecified), 2.04; to `COC(=O)Nc1ccc(OC)c(OC)c1`, 0.503.

Regarding `COc1nc(NCCc2ccc(OC)c(OC)c2)nc(OC)n1`, the z-score was -0.163. To `CCn1c(-c2cccs2)nc2ccccc21` belongs -0.122. The same measure for `CC1CCN(C(=O)CSc2nc3ccccc3c(=O)n2Cc2ccc3c(c2)OCO3)CC1`: 2.16.

The compound `Cc1ccccc1OCC(=O)NC(=S)Nc1ccc2c3c(cccc13)CC2` displayed a z-score of 0.22.

Consider `Cc1ccc2nsnc2c1NC(=S)NC(=O)c1ccco1`, for which the z-score was 6.75 (active). The same measure for `CCOC(=O)c1c(NC(=O)c2ccco2)sc2c1CCCCC2`: -0.506; for `COc1ccc(S(=O)(=O)CCc2nnc(NC(=O)c3cccs3)s2)cc1`: -0.075.

On to `Cc1ccccc1Cn1c(=N)n(CC(O)c2ccco2)c2ccccc21` (stereo unspecified), for which the z-score is 3.34 (active). On to `O=C(c1ccccc1)c1ccc(OCCCN2CCCC2)cc1`, for which the z-score worked out at -0.0127. The compound `COC(=O)c1cc2nc(-c3ccccc3)cc(C)n2n1` gave a z-score of 0.0407.

The compound `CCOC(=O)c1cnn2c(C)cc(-c3ccccc3)nc12` registered a z-score of 2.74.

Take `O=C1CN=C(Nc2ccc(Cl)cc2)N1c1ccccc1`: the z-score was -0.0445.

`CCOc1nc(-c2ccc(C)cc2)ccc1-c1noc(COC)n1`: the z-score is -0.156.

As to `CCOC(=O)c1c(C)oc2ccc(O)c(CN(C)C)c12`, the z-score worked out at 0.911. The same measure for `O=C(NCc1cccnc1)C1CCN(C(=O)c2ccc(Cl)cc2Cl)CC1`: -0.0203; for `COc1ccc(-n2cnc3cc(NC(=O)c4ccco4)ccc32)cc1`: -1.7.

Turning to `COc1cc2c(cc1NC(=O)Nc1cccc(C)c1)oc1ccccc12`, the z-score is 2.68. To `Cc1ccc(C2NC(=O)NC(O)(C(F)(F)F)C2C(=O)c2cccs2)o1` (stereo unspecified) belongs -0.404; to `O=C(NC(=S)N1CCCCC1)c1cccs1`, 0.578. Take `CCCC(=O)NC(=S)Nc1ccccc1C(F)(F)F`: the z-score came to 0.25. The same measure for `COc1cc(C2C(C(=O)N3CCOCC3)=C(C)NC3=C2C(=O)CCC3)ccc1OC(C)=O` (stereo unspecified): 0.401; for `Cc1ccccc1NC(=O)NCCc1nc2ccccc2[nH]1`: -0.0805.

In turn, `Cc1c(NC(=O)c2cc3nc(-c4ccc(Br)cc4)cc(C(F)(F)F)n3n2)c(=O)n(-c2ccccc2)n1C` displayed a z-score of -0.51. To `O=C(CSC1=Nc2ccccc2C2=NC(c3ccccc3)C(=O)N12)NC1CCCCC1` (stereo unspecified) belongs -0.816. To `C=C(C)CNC(=S)N/N=C1\CCCCc2ccccc21` belongs 3.15 (active); to `COc1cccc(NC(=O)CCCn2c(=S)[nH]c3ccccc3c2=O)c1`, 3.39 (active); to `CCN(CC)c1ccc(NC(=O)/C=C\c2ccccc2Cl)cc1`, -0.341.
